Measurements reported in PubChem BioAssay (NCATS).
Several values for one entry are separate records, joined by “and”; a condition that tells them apart may be missing. Equal entries are not always repeated. Inconclusive results are not listed. Activity calls are given as the source filed them. Unless noted, the call rests on the fitted dose curve; in most records, active means well fitted cell-killing curve with a large enough effect; inconclusive means small, poorly fitted or top-dose-only effect; inactive means flat fitted curve, though single readings scatter.

Tests used:
[1] = Cell Viability - LYMP2-025 (AID 976);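 further: series mostly up to about 92 µM; plate controls were DMSO only for no effect and tetraoctylammonium bromide control for full effect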
Summary of the method: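 Luminescent ATP readout after 24 hr treatment of a human lymphoblastoid line (LYMP2-025, 2500 cells/well, 37 C). Reagent developed 30 min at room temperature; AC50 fitted with the Hill equation.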

[2] = Cell Viability - LYMP2-002 (AID 977);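 further: series mostly up to about 92 µM; plate controls were DMSO only for no effect and 92 µM tetraoctylammonium bromide for full effect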
Summary of the method: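 Human lymphoblastoid cells, 2500/well, complete medium; 5 h 37 C settle; compound 24 h 37 C; CellTiter-Glo, 30 min RT; luminescence. Decrease in ATP = cytotoxicity; AC50 via Hill equation.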

[3] = Cell Viability - LYMP2-006 (AID 978); further: series mostly up to about 92 µM; on the % scale 0 is the no-effect control and ±100 the full control effect; nearly all actives have a fitted effect of over 60% in size
Summary of the method: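 Potency values are Hill-fit AC50s for decreases in intracellular ATP (CellTiter-Glo luminescence). LYMP2-006 lymphoblastoid cells, 2500 per well, were exposed to compound in complete culture medium for 24 hr at 37 C.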

[4] = Cell Viability - LYMP2-007 (AID 979);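 further: cells exposed to compound for 24 h before reading; 0% = DMSO only and the negative end = 92 µM tetraoctylammonium bromide; nearly all actives have a fitted effect of over 60% in size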
Summary of the method: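 Measured via luciferase-based ATP quantitation: lymphoblastoid cells, 24 hr compound exposure at 37 C, AC50 from Hill fits.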

[5] = Cell Viability - LYMP2-008 (AID 980); further: on the % scale 0 is the no-effect control and ±100 the full control effect; nearly all actives have a fitted effect of over 60% in size
Summary of the method: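 Measured: ATP-dependent luminescence, proportional to viable cell number, in human lymphoblastoid cells treated 24 hr with compound in complete culture medium. Values are AC50s from Hill-equation modelling of qHTS titrations.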

[6] = Cell Viability - LYMP2-010 (AID 981); further: on the % scale 0 is the no-effect control and ±100 the full control effect; nearly all actives have a fitted effect of over 55% in size
Summary of the method: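 This 24 hr viability screen uses LYMP2-010 lymphoblastoid cells, quantifies ATP via luciferase luminescence, and derives AC50 from Hill fits of qHTS concentration-response data.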

[7] = Cell Viability - LYMP2-012 (AID 982);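 further: cellular ATP by luciferase luminescence where a drop means cytotoxicity; cells exposed to compound for one day before reading; 0% = DMSO only and full loss = 92 µM tetraoctylammonium bromide; nearly all actives have a fitted effect of over 55% in size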
[8] = Cell Viability - LYMP2-014 (AID 983);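 further: series mostly up to about 92 µM; plate controls were DMSO only for no effect and 92 µM tetraoctylammonium bromide for full effect; nearly all actives have a fitted effect of over 50% in size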
Summary of the method: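 Quantitative HTS in lymphoblastoid cells: 24 hr compound exposure, then CellTiter-Glo ATP luminescence. Positive control was tetraoctylammonium bromide, 6.4pM to 92 uM.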

[9] = Cell Viability - LYMP2-016 (AID 984); further: on the % scale 0 is the no-effect control and ±100 the full control effect; nearly all actives have a fitted effect of over 55% in size
Summary of the method: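 Cytotoxicity was scored by luminescent ATP content (CellTiter-Glo) after 24 h compound exposure at 37 C of a human lymphoblastoid line at 2500 cells/well. Concentration-response data were fitted to the Hill equation for AC50.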

[10] = Cell Viability - LYMP2-018 (AID 985);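 further: plate controls were DMSO only for no effect and tetraoctylammonium bromide at 92 µM for full effect; nearly all actives have a fitted effect of over 50% in size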
Summary of the method: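 In this qHTS viability assay, cells are treated for 24 hr and cellular ATP is quantified by luciferase-based luminescence, with tetraoctylammonium bromide as positive control.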

[11] = Cell Viability - LYMP2-020 (AID 986);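 further: series mostly up to about 92 µM; plate controls were DMSO only for no effect and tetraoctylammonium bromide at 92 µM for full effect; nearly all actives have a fitted effect of over 55% in size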
Summary of the method: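 Cells at 2500 per well receive a 24 hr compound exposure at 37 C. Viability is measured as ATP-dependent luciferase luminescence, with AC50 modeled from qHTS concentration-response curves.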

[12] = Cell Viability - LYMP2-022 (AID 987)
Summary of the method: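 In this qHTS cytotoxicity screen, compound titrations were incubated 24 hr at 37 C with human lymphoblastoid cells in complete medium. Luciferase-based ATP luminescence provided the viability signal.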

[13] = Cell Viability - LYMP2-024 (AID 988);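 further: plate controls were DMSO only for no effect and 92 µM tetraoctylammonium bromide for full effect; nearly all actives have a fitted effect of over 60% in size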
Summary of the method: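 Cells at 2500 per well received compound for 24 hr after a 5 hr settling period. Viability was scored by CellTiter-Glo luminescence, with AC50 from Hill fits.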

[14] = Cell Viability - LYMP2-026 (AID 989); further: on the % scale 0 is the no-effect control and ±100 the full control effect; nearly all actives have a fitted effect of over 50% in size
Summary of the method: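 Acute toxicity screen in complete culture medium, with 24 hr compound exposure at 37 C. Viability read as cellular ATP via luciferase reaction, with tetraoctylammonium bromide (6.4pM to 92 uM) as positive control.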

[15] = Cell Viability - LYMP1-002 - Assay at 24 hr (AID 993); further: on the % scale 0 is the no-effect control and ±100 the full control effect
Summary of the method: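 Viability was judged from intracellular ATP using a luciferase read-out, following a 24-hour compound incubation at 37 C of lymphoblastoid cells seeded at 2500 per well. Concentration-response data were fitted to the Hill equation for AC50.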

[16] = Cell Viability - LYMP1-002 - Assay at 40 hr (AID 994)
Summary of the method: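 Concentration-dependent ATP loss after 40 hr treatment at 37 C defined toxicity; AC50 values were obtained by fitting the standard Hill equation.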

[17] = qHTS Assay for Identification of Small Molecule Inducers of Hypoxia Response (AID 2120; active means well fitted curve in the direction sought with a large enough effect in the signal ratio, with a control signal flat, not every such curve was filed as active; the % refers to the signal ratio; further: 0% is about no effect)
Summary of the method: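 HRE-bla ME-180, 2500 cells/well, 0.5% dialyzed FBS medium; cpd titration, 17 h 37 degrees C; CCF4 2.5 h RT; Ex 405, Em 460/530 ratio -> %Activity, AC50.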

[18] = molecular target: Estrogen receptor (Homo sapiens) (UniProt P03372); experiment: qHTS assay for small molecule antagonists of estrogen receptor alpha signaling (AID 588513; active means well fitted curve in the direction sought with a large enough effect in the signal ratio, with a control signal flat, not every such curve was filed as active; the % refers to the signal ratio; further: on the % scale 0 is the no-effect control and ±100 the full control effect)
Chain of Estrogen receptor (Homo sapiens) (P03372 whole entry, looked up): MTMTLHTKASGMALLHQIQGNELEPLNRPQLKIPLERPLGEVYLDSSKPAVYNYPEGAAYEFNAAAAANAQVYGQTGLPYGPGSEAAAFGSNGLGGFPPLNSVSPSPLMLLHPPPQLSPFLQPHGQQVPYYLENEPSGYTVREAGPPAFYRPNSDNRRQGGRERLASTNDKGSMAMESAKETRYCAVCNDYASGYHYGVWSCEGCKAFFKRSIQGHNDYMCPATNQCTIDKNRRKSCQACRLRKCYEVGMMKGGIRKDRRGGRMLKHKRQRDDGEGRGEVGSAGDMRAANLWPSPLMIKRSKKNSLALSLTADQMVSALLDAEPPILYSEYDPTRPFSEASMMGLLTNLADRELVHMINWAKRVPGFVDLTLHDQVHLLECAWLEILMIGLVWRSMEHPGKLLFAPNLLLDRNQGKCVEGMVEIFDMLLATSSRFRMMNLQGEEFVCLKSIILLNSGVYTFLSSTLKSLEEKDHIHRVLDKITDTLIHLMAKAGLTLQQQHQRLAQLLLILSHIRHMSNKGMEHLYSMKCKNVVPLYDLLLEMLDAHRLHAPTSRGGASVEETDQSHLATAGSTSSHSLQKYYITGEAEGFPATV
Summary of the method: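 Antagonist mode: inhibition of 0.5 nM 17-beta-estradiol-driven beta-lactamase reporter in HEK 293 ER-alpha-UAS-bla cells, 18 h at 37C, CCF4 readout after 2 h at RT. Normalised to estradiol and DMSO; titration fitted to Hill.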

[19] = molecular target: Estrogen receptor (Homo sapiens) (UniProt P03372); experiment: qHTS assay for small molecule agonists of estrogen receptor alpha signaling (AID 588514; calls by dose curve;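 further: 0% = vehicle only and 100% = reference agonist; nearly all actives have a fitted effect of over 70% in size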)
Summary of the method: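 Fluorescence from CCF4 cleavage reports ER-alpha-driven beta-lactamase expression in HEK 293 cells treated 18 hrs at 37 C. Data normalized to 17-beta-estradiol (20 nM) and DMSO, fitted to Hill equation.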

[20] = molecular target: Glucocorticoid receptor (Homo sapiens) (UniProt P04150); experiment: qHTS assay for small molecule agonists of glucocorticoid receptor signaling (AID 588532; active means well fitted curve in the direction sought with a large enough effect in the signal ratio, with a control signal flat; the % refers to the signal ratio;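 further: 100% = dexamethasone at 0.1 µM and 0% = DMSO only wells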); settings: HeLa MMTV-bla, beta-lactamase ratio, agonist, 18 h; stronger effect = higher value; percent of dexamethasone control, DMSO zero
Chain of Glucocorticoid receptor (Homo sapiens) (P04150 whole entry, looked up): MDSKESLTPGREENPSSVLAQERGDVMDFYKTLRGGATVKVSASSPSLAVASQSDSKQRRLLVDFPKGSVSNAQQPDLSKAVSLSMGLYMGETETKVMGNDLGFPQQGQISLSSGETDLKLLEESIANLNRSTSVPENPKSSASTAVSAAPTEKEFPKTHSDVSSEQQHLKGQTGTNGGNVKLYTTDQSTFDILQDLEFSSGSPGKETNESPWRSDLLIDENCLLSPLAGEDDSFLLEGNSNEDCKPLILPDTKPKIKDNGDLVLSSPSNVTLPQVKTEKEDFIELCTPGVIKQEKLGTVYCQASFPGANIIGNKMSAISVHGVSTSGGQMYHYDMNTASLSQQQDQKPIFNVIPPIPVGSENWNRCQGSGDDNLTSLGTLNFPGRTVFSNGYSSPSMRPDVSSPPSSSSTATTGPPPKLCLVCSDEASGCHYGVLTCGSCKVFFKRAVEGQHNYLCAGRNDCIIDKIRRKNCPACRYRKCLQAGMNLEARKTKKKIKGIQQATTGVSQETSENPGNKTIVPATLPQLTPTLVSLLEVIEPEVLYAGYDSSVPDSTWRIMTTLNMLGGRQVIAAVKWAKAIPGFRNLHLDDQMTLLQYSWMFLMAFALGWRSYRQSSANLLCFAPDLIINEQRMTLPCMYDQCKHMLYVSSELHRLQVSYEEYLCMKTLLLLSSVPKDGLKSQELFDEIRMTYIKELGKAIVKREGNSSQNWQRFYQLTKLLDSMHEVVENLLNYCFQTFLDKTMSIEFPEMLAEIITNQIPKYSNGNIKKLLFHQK
Summary of the method: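 Cells were plated and rested 3-5 h at 37 C, compounds were added in titration and incubated 18 h, then CCF4 substrate was loaded for 2 h at RT before reading blue/green fluorescence. EC50 came from Hill-equation fitting.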

[21] = molecular target: Glucocorticoid receptor (Homo sapiens) (UniProt P04150); experiment: qHTS assay for small molecule antagonists of glucocorticoid receptor signaling (AID 588533; active means well fitted inhibition curve with a large enough effect in the signal ratio, with a control signal flat, not every such curve was filed as active; the % refers to the signal ratio; further: on the % scale 0 is the no-effect control and ±100 the full control effect)
Summary of the method: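 Antagonist-mode qHTS: compound titrations added to GRE-bla HeLa cells, then dexamethasone 2 nM final; 18 h, 37 C. CCF4 FRET fluorescence normalized to dexamethasone and DMSO; IC50 from Hill fit.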

[22] = molecular target: Peroxisome proliferator-activated receptor gamma (Homo sapiens) (UniProt P37231); experiment: qHTS assay for small molecule agonists of peroxisome proliferator-activated receptor gamma signaling (AID 588536; active means well fitted curve in the direction sought with a large enough effect in the signal ratio, with a control signal flat, not every such curve was filed as active; the % refers to the signal ratio;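 further: 0% = DMSO basal wells and 100% = rosiglitazone at 2 µM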)
Chain of Peroxisome proliferator-activated receptor gamma (Homo sapiens) (P37231 whole entry, looked up): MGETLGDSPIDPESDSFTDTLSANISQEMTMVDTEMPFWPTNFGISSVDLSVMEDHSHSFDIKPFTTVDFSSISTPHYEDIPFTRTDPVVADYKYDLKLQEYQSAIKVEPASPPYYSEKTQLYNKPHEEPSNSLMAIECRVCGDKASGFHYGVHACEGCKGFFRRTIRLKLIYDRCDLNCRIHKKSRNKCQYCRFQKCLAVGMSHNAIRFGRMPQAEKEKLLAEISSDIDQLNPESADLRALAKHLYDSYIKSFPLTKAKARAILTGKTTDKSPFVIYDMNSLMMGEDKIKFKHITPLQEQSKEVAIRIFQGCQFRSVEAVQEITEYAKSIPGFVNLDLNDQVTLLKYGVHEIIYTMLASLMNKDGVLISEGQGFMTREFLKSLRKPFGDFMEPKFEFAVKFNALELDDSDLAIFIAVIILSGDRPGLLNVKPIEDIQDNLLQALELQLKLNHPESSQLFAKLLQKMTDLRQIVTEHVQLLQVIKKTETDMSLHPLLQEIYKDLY
Summary of the method: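 This is an agonist-mode beta-lactamase reporter assay in HEK293 PPAR-gamma-UAS-bla cells with 1% charcoal/dextran FBS. Compound titrations ran 16 h at 37 C before CCF4 detection. EC50 and efficacy are Hill fits scaled to 2 uM rosiglitazone (100%) and DMSO basal.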

[23] = molecular target: Peroxisome proliferator-activated receptor gamma (Homo sapiens) (UniProt P37231); experiment: qHTS assay for small molecule antagonists of peroxisome proliferator-activated receptor gamma signaling (AID 588537; active means well fitted inhibition curve with a large enough effect in the signal ratio, with a control signal flat, not every such curve was filed as active; the % refers to the signal ratio;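 further: reporter cells co-stimulated with 50 nM rosiglitazone agonist during compound treatment; % of control where 0% means no effect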)
Summary of the method: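 Read-out: CCF4 fluorescence (ex 405, em 460/530 nm) after 2 h at RT. Cells were HEK293 carrying a UAS-bla reporter and treated 16 h at 37 C with compound plus rosiglitazone (50 nM final). Normalized to rosiglitazone and DMSO.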

[24] = molecular target: Vitamin D3 receptor (Homo sapiens) (UniProt P11473); experiment: qHTS assay for small molecule antagonists of vitamin D receptor signaling (AID 588541; calls by dose curve;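 further: receptor activated by calcitriol during compound treatment; series mostly up to about 77 µM; on the % scale 0 is the no-effect control and ±100 the full control effect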)
Chain of Vitamin D3 receptor (Homo sapiens) (P11473 whole entry, looked up): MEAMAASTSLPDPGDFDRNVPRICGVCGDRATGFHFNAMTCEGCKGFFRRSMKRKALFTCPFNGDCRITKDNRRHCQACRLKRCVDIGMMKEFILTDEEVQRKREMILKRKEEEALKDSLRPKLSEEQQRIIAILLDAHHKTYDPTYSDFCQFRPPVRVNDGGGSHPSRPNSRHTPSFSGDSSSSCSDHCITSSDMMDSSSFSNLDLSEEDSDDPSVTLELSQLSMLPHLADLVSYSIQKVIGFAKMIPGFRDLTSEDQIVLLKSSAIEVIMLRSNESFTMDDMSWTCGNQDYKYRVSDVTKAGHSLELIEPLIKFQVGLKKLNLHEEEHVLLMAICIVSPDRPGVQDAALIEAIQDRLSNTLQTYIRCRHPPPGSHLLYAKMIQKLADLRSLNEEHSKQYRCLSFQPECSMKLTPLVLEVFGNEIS
Summary of the method: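 VDR-UAS-bla HEK293T cells in 2% charcoal-stripped FBS were stimulated with 1-alpha,25-dihydroxyvitamin D3 (3 nM final) plus compound for 16 h at 37 C. The beta-lactamase CCF4 readout was normalized to 50 nM agonist and DMSO, and Hill fits gave IC50.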

CCCCOC(=O)c1ccccc1C(=O)OCCCC
inactive: Potency [1] | Potency [2] | Potency [3] | Potency [4] | Potency [5] | Potency [6] | Potency [7] | Potency [8] | Potency [9] | Potency [10] | Potency [11] | Potency [12] | Potency [13] | Potency [14] | Potency [15] | Potency [16] | outcome [17] | Potency [18] | Potency [19] | activation [20] -1.41% and -0.473% | Potency [21] | outcome [22] | Potency [23] | outcome [24]
